According to PubChem BioAssay (NCATS):
Inconclusive results are not listed. Where a call stands in place of a potency, no number is given. Active and inactive are the calls of the source. Calls follow the shape of the dose curve; as a rule, active = well fitted cell-killing curve with a large enough effect; inconclusive = small, poorly fitted or top-dose-only effect; inactive = no such curve, though single readings can be large or run the other way.

test: Quantitative High-Throughput drug screen in 47 multiple myeloma cell lines against the NCATS MIPE library collection: JIM3_ECACC cell viability assay (AID 1918963; also: nearly all actives have a fitted effect of over 35% in size); details: JIM3 myeloma viability, CellTiter-Glo ATP, 48 h; series mostly up to 45.8 µM
From the text: PI: Beverly A. Mock Ph.D.
Laboratory of Cancer Biology and Genetics,
Center for Cancer Research, National Cancer Institute,
National Institute of Health, Bethesda, Maryland
Drug resistance and disease progression are common in multiple myeloma (MM) patients, underscoring the need for new therapeutic combinations. […] We hypothesized that effective combinations would reduce MYC expression and enhance p16 activity. […] These preclinical data identify potentially useful drug combinations for evaluation in drug-resistant MM and reveal potential mechanisms of combined drug sensitivity.
Described herein is the primary MIPE qHTS used to cherrypick compounds. Validated compounds were then further tested for potential synergistic activiy.
[1] Peat TJ, Gaikwad SM, Dubois W, Gyabaah-Kessie N, Zhang S, Gorjifard S, Phyo Z, Andres M, Hughitt VK, Simpson RM, Miller MA, Girvin AT, Taylor A, Williams D, D'Antonio N, Zhang Y, Rajagopalan A, Flietner E, Wilson K, Zhang X, Shinn P, Klumpp-Thomas C, McKnight C, Itkin Z, Chen L, Kazandijian D, Zhang J, Michalowski AM, Simmons JK, Keats J, Thomas CJ, Mock BA. Drug combinations identified by high-throughput screening promote cell cycle transition and upregulate Smad pathways in myeloma. Cancer Lett. 2023 Aug 1;568:216284. doi: 10.1016/j.canlet.2023.216284. Epub 2023 Jun 24. PMID: 37356470; PMCID: PMC10408729.
SEQUENCE No. (e.g., 1, 2, 3, etc.); […] (e.g., Cells, Incubation, Reagent, etc.); VALUE and DESCRIPTION.
1; Cells; 5 uL; white, solid bottom 1536-well Greiner assay plate.
2; Compounds; 23 nL; Kalypsis pin tool (Wako USA) equipped with a 1536-well pin head to transfer to the assay plates.
3; Incubation; 48 hours; 37C incubation.
4; Reagent;5uL; CellTiter Glo (Promega).
5; Detector; 425V; Luminescence; Viewlux PerkinElmer.
NOTES (numbers refer to Sequence numbers above)
1. The cell-based screening methods employed in this study were like those previously published. Briefly, the corresponding myeloma cell lines were screened in 1,536-well plates with 500 cells, 5-uL per well for inhibition of cell viability (assessed by measuring ATP levels with CellTiterGlo).
2. NCATS MIPE 4.0 library of approved and investigational drugs were added using the Kalypsis pin tool. Wells treated with DMSO only for 100% viability and media only wells for 0% viability were used as controls.
3. The assay plates were covered and incubated for 48 hours in a 37C, 5% CO2 incubator with controlled humidity.
4. After 48 hours, CellTilter-GloTM luminescent substrate mix (Promega) reagent was added to the assay plate and plates we incubated for 5 min at room temperature.
5. Signal was measured as median relative luminescence units on a ViewLux (PerkinElmer) multiplate reader.
[1] Heske CM, Davis MI, Baumgart JT, Wilson K, Gormally MV, Chen L, Zhang X, Ceribelli M, Duveau DY, Guha R, Ferrer M, Arnaldez FI, Ji J, Tran HL, Zhang Y, Mendoza A, Helman LJ, Thomas CJ. Matrix Screen Identifies Synergistic Combination of PARP Inhibitors and Nicotinamide Phosphoribosyltransferase (NAMPT) Inhibitors in Ewing Sarcoma. Clin Cancer Res. 2017 Dec 1;23(23):7301-7311. doi: 10.1158/1078-0432.CCR-17-1121. Epub 2017 Sep 12. PMID: 28899971; PMCID: PMC6636827.
Potency is read from the fitted curve at half-maximal effect.

| SMILES | Potency |
| --- | --- |
| C#Cc1cccc(Nc2ncnc3cc(OCCOC)c(OCCOC)cc23)c1 | 9.35 µM (active) |
| C[C@@H]1CN(Cc2ccc(F)cc2)[C@@H](C)CN1C(=O)c1cc2c(C(=O)C(=O)N(C)C)cn(C)c2cc1Cl | 13.2 µM (active) |
| O=C(O)[C@@H](c1ccc(OCc2ccc3ccccc3n2)cc1)C1CCCC1 | inactive |
| COc1cc2c(cc1OC)CN(CCc1ccc(NC(=O)c3cccc4c(=O)c5cccc(OC)c5[nH]c34)cc1)CC2 | 6.62 µM (active) |
| CCCCCCCc1ccc(CCc2cccc(O)c2C(=O)O)cc1 | 20.9 µM (active) |
| Cc1csc(NC(=O)c2sc3nc4c(c(C(F)(F)F)c3c2N)CCC4)n1 | inactive |
| Cc1cc(C=c2sc3nc4ccccc4n3c2=O)c(C)n1-c1ccccc1 | inactive |
| Clc1ccc(Nc2nnc(Cc3ccncc3)c3ccccc23)cc1 | 20.9 µM (active) |
| OC(CN1CCC(Cc2ccc(F)cc2)CC1)c1ccc(Cl)cc1 (stereo not given) | inactive |
| CN1CCN(CCCN2c3ccccc3Sc3ccc(C(F)(F)F)cc32)CC1 | 8.33 µM (active) |
| COc1ccc(COc2cc3oc(=O)c4cc(C(C)O)ccc4c3cc2OC)cc1 (stereo not given) | 16.6 µM (active) |
| Nc1ccc(S(=O)(=O)Nc2ccnn2-c2ccccc2)cc1 | inactive |
| CCc1cncnc1N1CCN(Cc2nc3ccc(C(F)(F)F)cc3[nH]2)CC1 | 20.9 µM (active) |
| Fc1ccc(Cl)cc1-c1nc(Nc2ccncc2)c2nccnc2n1 | 13.2 µM (active) |
| NCCc1ccc(O)c(O)c1 | 18.7 µM (active) |
| CCCCNc1cc(C(=O)O)cc(S(N)(=O)=O)c1Oc1ccccc1 | inactive |
| OCCn1cc(-c2cnc3nnn(Cc4ccc5ncccc5c4)c3n2)cn1 | inactive |
| NC(=O)c1ccc(-c2nc(-c3ccc4c(c3)OCO4)c(-c3ccccn3)[nH]2)cc1 | inactive |
| OCCC#Cc1nc(-c2ccc(F)cc2)c(-c2ccncc2)n1CCCc1ccccc1 | 23.5 µM (active) |
| O=c1[nH]c(-c2ccc(C(F)(F)F)cc2)nc2c1CSCC2 | inactive |

| SMILES | Potency |
| --- | --- |
| CCOC(=O)C1=C[C@]2(CC)CCCN3CCc4c(n1c1ccccc41)[C@@H]32 | 11.8 µM (active) |
| O=C(C1CC1)N1CC[C@@H](Cn2c(-c3ccc(-c4ccc5occc5c4)cc3)nc3cnccc32)C1 | 16.6 µM (active) |
| CN(C)c1ccc(Nc2nc(N)n(C(=O)c3c(F)cccc3F)n2)cc1 | 16.6 µM (active) |
| CCCc1nc2c(C)cc(-c3nc4ccccc4n3C)cc2n1Cc1ccc(-c2ccccc2C(=O)O)cc1 | inactive |
| Oc1ccc(C2CNCCc3c2cc(O)c(O)c3Cl)cc1 (stereo not given) | inactive |
| Nc1ncnc2nc(-c3ccc(N4CCOCC4)nc3)cc(-c3cccc(Br)c3)c12 | 18.7 µM (active) |
| O=S(=O)(N=Cc1c(O)ccc2ccccc12)c1cccs1 | 3.32 µM (active) |
| CC[C@H](Nc1ncnc2nc[nH]c12)c1nc2cccc(F)c2c(=O)n1-c1ccccc1 | 16.6 µM (active) |
| CC(C)(C)NCC(O)c1ccc(O)c(CO)c1 (stereo not given) | inactive |
| CCC(C)n1ncn(-c2ccc(N3CCN(c4ccc(OC[C@H]5CO[C@](Cn6cncn6)(c6ccc(Cl)cc6Cl)O5)cc4)CC3)cc2)c1=O (stereo not given in full) | inactive |
| NC(=O)c1cnccn1 | inactive |
| COc1cc(F)c(F)c(Nc2ccc(I)cc2F)c1NS(=O)(=O)C1(C[C@H](O)CO)CC1 | 18.7 µM (active) |
| CS(=O)(=O)c1cccc(CNc2nc(Nc3ccc4c(c3)CCC(=O)N4)ncc2C(F)(F)F)c1 | 18.7 µM (active) |
| CCCn1c(=O)c2[nH]c(C34CC5CC3C[C@@H](C5)C4)nc2n(CCC)c1=O | inactive |
| c1ccc(-c2nn3c(c2-c2ccnc4cc(OCCN5CCOCC5)ccc24)CCC3)nc1 | inactive |
| Cc1c(CCOc2ccc(C(=O)O)cc2)c2cc(Cl)ccc2n1C(c1ccccc1)c1ccccc1 | inactive |
| C[C@]12CC[C@H](O)CC1=CC[C@@H]1[C@H]2CC[C@]2(C)C(c3cccnc3)=CC[C@H]12 | inactive |
| NC(=O)C1CCCc2c1[nH]c1ccc(Cl)cc21 (stereo not given) | inactive |
| CCOc1ccc(Cc2cc([C@@H]3O[C@H](CO)[C@@H](O)[C@H](O)[C@@H]3O)ccc2Cl)cc1 | 20.9 µM (active) |
| COCCNCCCn1c(C(=O)CF)c(-c2ccc(C)cc2)c2c(N)ncnc21 | inactive |
